Screening data from PubChem BioAssay.
ADAM10 inh = human ADAM10 inhibitors, primary screen, biochemical, QFRET, HTS | Disintegrin and metalloproteinase domain-containing protein 10 (Homo sapiens), O14672 | recombinant ADAM10, EDANS/DABCYL FRET peptide cleavage, 3 h | inhibition, % at 7 µM | actives 0.62% (n = 370,000);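 active means inhibition above a per-campaign cutoff equal to the mean of compounds falling between control-based bounds plus 3 SD, cut at about 20% in these data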;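 further: 0% = DMSO wells while the 100% control is not disclosed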
Target sequence (O14672 214-748 limits assumed): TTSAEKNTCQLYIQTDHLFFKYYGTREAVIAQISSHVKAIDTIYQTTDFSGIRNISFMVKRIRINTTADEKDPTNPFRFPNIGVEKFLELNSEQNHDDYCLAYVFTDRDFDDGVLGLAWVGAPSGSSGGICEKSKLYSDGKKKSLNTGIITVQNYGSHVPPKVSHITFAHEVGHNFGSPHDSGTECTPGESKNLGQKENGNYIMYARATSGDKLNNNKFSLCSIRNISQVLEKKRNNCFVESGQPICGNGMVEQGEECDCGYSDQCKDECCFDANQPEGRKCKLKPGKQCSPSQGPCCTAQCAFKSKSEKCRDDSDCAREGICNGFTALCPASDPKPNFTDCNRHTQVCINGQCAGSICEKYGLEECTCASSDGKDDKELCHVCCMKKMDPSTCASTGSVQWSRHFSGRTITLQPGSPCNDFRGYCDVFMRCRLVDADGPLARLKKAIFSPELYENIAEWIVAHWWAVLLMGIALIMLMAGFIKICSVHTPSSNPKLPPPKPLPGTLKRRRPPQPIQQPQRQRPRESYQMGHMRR
A3A deaminase = APOBEC3A ssDNA deaminase inhibitors, primary screen, selectivity assay for APOBEC3G inhibitor project, biochemical, FAM/TAMRA oligo cleavage fluorescence; DNA dC->dU-editing enzyme APOBEC-3A (Homo sapiens), P31941; recombinant A3A, FAM/TAMRA ssDNA deamination fluorescence; inhibition, % at 20 µM; actives 0.41% (n = 330,000); AID 493011, 2011;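 active means at least 40% inhibition at 20 µM here, with at most 30% in a related deaminase screen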;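 further: plate controls were A3A with DMSO for no effect and wells lacking A3A enzyme for full effect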
CendR NRP1 mod = modulators of CendR peptide binding to NRP-1, primary screen, biochemical, fluorescence polarization, uHTS; Neuropilin-1 (Homo sapiens), O14786; FAM-RPARPAR peptide binding to NRP-1; inhibition, % at 25 µM; actives 0.85% (n = 360,000); AID 602438, 2012;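 active means inhibition or corrected inhibition above about 18%, plus a signal ratio from 0.5 to 1.5, limit read from the data, passing the limit was not always enough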
A3G deaminase = APOBEC3G DNA deaminase inhibitors, primary screen, biochemical, fluorescence, single-stranded DNA substrate, uHTS. actives 0.28% (n = 330,000). inhibition, % at 20 µM. recombinant A3G, ssDNA deamination FAM/TAMRA fluorescence. DNA dC->dU-editing enzyme APOBEC-3G (Homo sapiens), Q9HC16;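 active means inhibition of at least 40% at 20 µM, with no more than 30% in the related APOBEC3A deaminase screen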;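 further: plate controls were DMSO wells with A3G for no effect and wells lacking A3G enzyme for full effect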
ADAM17 inh = ADAM17 inhibitors, primary screen, biochemical, QFRET; Disintegrin and metalloproteinase domain-containing protein 17 (Homo sapiens), P78536; recombinant ADAM17, EDANS/DABCYL FRET peptide cleavage; actives 0.83% (n = 370,000); inhibition, % at 6.95 µM;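 active means inhibition above the mean of compounds lying between control limits plus 3 SD, set per campaign, cut at about 8.5% in these data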;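 further: 0% = DMSO-only wells as the low control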
APOBEC3G confirm = APOBEC3G deaminase inhibitor retest, confirmation, biochemical, fluorescence, single-stranded DNA substrate, single concentration. shares compounds with A3G deaminase. recombinant A3G ssDNA deaminase, UDG/FAM-TAMRA fluorescence. inhibition, % at 20 µM. actives 72% (n = 890). AID 493152, 2011;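 active means inhibition reaching a set limit in any replicate at 20 µM, the limit being 80% of the first screen's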
UDG ctr A3G = E. coli UDG inhibitors, confirmation, counter-screen for APOBEC3G inhibitor project, biochemical, single concentration, fluorescence, FAM/TAMRA oligo | shares compounds with A3G deaminase | UDG counterscreen | inhibition, % at 20 µM | 710 tested, under 10 active | AID 504715, 2011;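 active means compounds giving 40% or more inhibition at 20 µM in any one of the three replicates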;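 further: plate controls were DMSO wells with UDG and oligo for no effect and DMSO wells lacking both for full effect; inhibitors lower the FAM signal released by uracil excision and alkaline cleavage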
Numbers without * were called inactive; nt = not tested or not shown. Rows were chosen to be rich in hits. Some 2.4% of all compounds tested hit in one or more screens of this group.

SMILES	ADAM10 inh	A3A deaminase	CendR NRP1 mod	A3G deaminase	ADAM17 inh	APOBEC3G confirm	UDG ctr A3G
O=C(CNC(=O)c1ccccc1)NCC(=O)OCC(=O)c1ccc(F)cc1	1	-1	-4	-5	-3	nt	nt
CCCCCCC(=O)NC1CCCCN(Cc2ccc(C)cc2)C1=O (centres undefined)	1	nt	nt	nt	-1	nt	nt
CCN(CC)C(=O)CC[C@H]1CC[C@]2(CCCN(Cc3ccncc3)C2)O1	1	nt	nt	nt	2	nt	nt
CC1CCCCN1C(=O)Cn1c(=O)oc2ccccc21 (centres undefined)	-1	-2	0	-1	-1	nt	nt
COc1cc(C(=O)N2C(=O)CCC2=O)cc(OC)c1OC	6	0	2	57*	-3	5	-1
CN1CCCCC(NC(=O)C23CC4CC(CC(C4)C2)C3)C1=O (centres undefined)	-6	nt	nt	nt	-5	nt	nt
O=C(CSc1nnc(SCc2cccc3ccccc23)s1)Nc1ccc(C(=O)O)cc1	1	3	-11	-2	3	nt	nt
CC(=O)NCCNc1nc(NCc2cccs2)nc2ccsc12	-15	nt	-2	nt	-3	nt	nt
Cc1ccc(-n2c(N)c(C(N)=O)sc2=S)c(C)c1	6	1	-13	45*	0	14	nt
Cc1ccc(-c2cc(-c3nnc(SCC(=O)Nc4ccc(OCc5ccccc5)cc4)n3N)[nH]n2)cc1	0	nt	nt	nt	1	nt	nt
Nn1c(SCC(=O)Nc2cccnc2Cl)nnc1-c1ccccc1	nt	1	-2	46*	nt	63*	-2
CN(C)c1ccc(C(CNC(=O)c2ccc(C#N)cc2)c2c[nH]c3ccccc23)cc1 (centres undefined)	13	0	-12	-2	7	nt	nt
N#CCCN(C(=O)COC(=O)c1ccc(S(=O)(=O)Nc2ccccc2)cc1)c1ccccc1	7	-4	5	4	2	nt	nt
Fc1ccc(Cn2ccc3ccc(-c4ccc5ccn(Cc6ccc(F)cc6F)c5c4)cc32)c(F)c1	-95	nt	nt	nt	-28	nt	nt
S=c1[nH]nc(-c2ccccn2)n1/N=C/c1cccc(Cl)c1	-11	-5	2	43*	-1	77*	-1
COc1ccc2ccccc2c1-c1c(C(=O)c2ccc(Br)cc2)[nH]c(N)c1C(=O)NC1CCCCC1	5	nt	nt	nt	1	nt	nt
S=c1[nH]nc(-c2ccncc2)n1/N=C/c1ccccc1	1	-3	2	55*	3	71*	1
Cc1cc(C(=O)O[C@H]2CCC[C@@]3(C(=O)N(Cc4ccccc4)c4ccccc43)[C@H]2NC(=O)CCc2ccccc2)no1	16	nt	nt	nt	7	nt	nt
COc1ccc2c(C)cc3n[nH]c(=S)n3c2c1	-264	-7	-12	52*	-94	87*	-1
O=C(NCc1cccnc1)C(=O)NCC(c1ccco1)N1CCN(c2ccc(F)cc2)CC1 (centres undefined)	-17	-2	-4	42*	2	-10	-2
O=S(=O)(c1ccccc1)N(F)S(=O)(=O)c1ccccc1	-3	1	12	46*	-4	53*	-2
COc1ccc2c3c(cccc13)N(C)N=C2C	-6	26	63*	45*	-4	40*	nt
CCn1c(-c2cccc(S(=O)(=O)N3CCCC3)c2)n[nH]c1=S	5	1	-11	51*	1	27*	-2
N#Cc1cn(CC(=O)O)c2ccccc12	-6	-12	3	70*	-5	-5	-3
CCN(CC)C(=O)CSc1ncnc2c(-c3cccs3)nsc12	-33	26	-28	54*	-13	45*	-3
SMILES	ADAM10 inh	A3A deaminase	CendR NRP1 mod	A3G deaminase	ADAM17 inh	APOBEC3G confirm	UDG ctr A3G
O=C1CCC[C@H]2C[C@H](NCCc3ccncc3)CC[C@]23CCCN13	-6	nt	nt	nt	-3	nt	nt
O=S(=O)(Nc1cccc(-n2cnnn2)c1)c1ccc(Cl)cc1	5	-4	10	-7	-2	nt	nt
O=C(Cn1c(-c2cncs2)nc2ccccc21)N1CCOCC1	-12	nt	nt	nt	1	nt	nt
CCOC(=O)Cn1cc(CN2C(C(=O)OC)CN(C3CC3)CCS2(=O)=O)nn1 (centres undefined)	0	nt	nt	nt	-2	nt	nt
CCOc1ccc(NC(C)=O)cc1N	-15	-4	4	-10	-5	nt	nt
COc1ccc(-c2csc(NC(C)c3nc4cc(C(F)(F)F)ccc4n3CCOCCO)n2)cc1 (centres undefined)	7	-3	-7	-6	3	nt	nt
CN1C(=O)C[C@@](C#N)(C(=O)NCc2ccc3c(c2)OCO3)[C@H]1c1ccccc1	5	nt	nt	nt	4	nt	nt
COc1ccc(C2(c3ccc(OC)cc3)NC(=O)N(CC(=O)Nc3ccccc3C)C2=O)cc1	7	2	14	-3	1	nt	nt
Cc1ccc(/C=N/n2c(-c3ccncc3)n[nH]c2=S)o1	1	-4	-4	47*	0	90*	-3
CC(C)c1ccc(NC(=O)O[C@H]2CC[C@@]34CCCN3C(=O)CCC[C@H]4[C@H]2C)cc1	11	nt	nt	nt	2	nt	nt
Cc1cccc(OCCn2c(=S)[nH]c3ccccc32)c1	2	8	8	62*	1	46*	-1
CC(=O)/C(=N/Nc1cccc(C)c1)N1CCOCC1	3	-3	4	45*	-2	3	-3
S=c1[nH]nc(-c2ccco2)n1/N=C/c1ccccn1	nt	-1	nt	59*	nt	83*	1
COc1ccccc1-n1nnnc1SCC(=O)N(C)C1CCS(=O)(=O)C1 (centres undefined)	-37	-4	2	-11	-4	nt	nt
O=C(CSc1nnc(-c2cccnc2)n1Cc1ccco1)Nc1ccc(Cl)c(Cl)c1	5	nt	nt	nt	4	nt	nt
CN1C(=O)Cc2cc(S(=O)(=O)N3CCN(c4cccc(Cl)c4)CC3)ccc21	17	-1	4	2	0	nt	nt
Cc1ccc(-n2c(-c3ccco3)n[nH]c2=S)cc1	-5	-3	9	45*	-2	72*	1
COc1ccc(-c2c(Cc3ccccc3)nc(NC(=O)c3ccccc3)n2C)cc1	-4	nt	nt	nt	3	nt	nt
O=C(Nc1n[nH]c(=S)s1)c1ccco1	-4	-3	-1	83*	1	88*	-3
C[C@@H]1ON(C)[C@H]2C[C@H]3c4cc(Br)ccc4CCN3C[C@@H]12	-29	nt	nt	nt	-13	nt	nt
O=c1c(O)c(-c2cc(O)c(O)c(O)c2)oc2cc(O)cc(O)c12	4	21	-75	41*	1	73*	2
